# Assay outcomes (PubChem)
# G9a block – inhibitors of human histone lysine methyltransferase G9a. Q96KQ7. G9a H3K9 monomethylation, AlphaScreen, 2 h. Potency, µM (highest dose often 102 µM), for the others: at the top dose activity, negative = inhibition, most hits filed as inhibitors. actives 8.8% (n = 350,000); note: potency is the fitted concentration of half-maximal effect; % is set by controls: 0 for no effect and ±100 for the full control effect; nearly all actives have a fitted effect of over 75% in size
# Target sequence (Q96KQ7 913-1193 limits assumed): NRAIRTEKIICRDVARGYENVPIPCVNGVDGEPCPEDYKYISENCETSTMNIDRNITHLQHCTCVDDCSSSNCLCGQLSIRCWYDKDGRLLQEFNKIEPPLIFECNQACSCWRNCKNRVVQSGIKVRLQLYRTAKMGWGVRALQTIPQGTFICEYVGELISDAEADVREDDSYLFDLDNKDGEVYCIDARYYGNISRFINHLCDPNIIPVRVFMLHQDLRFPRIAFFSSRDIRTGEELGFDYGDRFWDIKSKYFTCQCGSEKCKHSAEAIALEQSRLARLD
#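 Methyltransferase reactions run at room temperature for 2 h (20 nM enzyme, 500 nM biotin-H3K9 peptide, 20 uM SAM) after a 15 min compound preincubation; product detected by AlphaScreen beads and anti-H3K9me1 antibody.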
# PLK1 PBD block – inhibitors of human PLK1 polo-box domain binding; Plk1 PBD binding of FITC phosphopeptide, fluorescence polarization; Potency, µM, for the others: max response, negative = inhibition, usual class: inhibitors; actives 2.8% (n = 360,000); AID 720504; note: potency is the fitted concentration of half-maximal effect; series mostly up to about 57 µM; % is set by controls: 0 for no effect and ±100 for the full control effect; nearly all actives have a fitted effect of over 65% in size
# PI5P4Ka inh – PI5P4K alpha (human) kinase inhibition. AID 652105. P48426. max response, %. PI5P4Kalpha enzyme, ADP-Glo luminescence, 60 min; hits give low values. actives 1.2% (n = 330,000); active = max response of -50% or lower; inconclusive = between -30% and -50%; inactive = -30% or higher; note: value at the top dose of about 77 µM; % is set by controls: 0 for no effect and ±100 for the full control effect
# Target sequence (P48426 whole entry, looked up): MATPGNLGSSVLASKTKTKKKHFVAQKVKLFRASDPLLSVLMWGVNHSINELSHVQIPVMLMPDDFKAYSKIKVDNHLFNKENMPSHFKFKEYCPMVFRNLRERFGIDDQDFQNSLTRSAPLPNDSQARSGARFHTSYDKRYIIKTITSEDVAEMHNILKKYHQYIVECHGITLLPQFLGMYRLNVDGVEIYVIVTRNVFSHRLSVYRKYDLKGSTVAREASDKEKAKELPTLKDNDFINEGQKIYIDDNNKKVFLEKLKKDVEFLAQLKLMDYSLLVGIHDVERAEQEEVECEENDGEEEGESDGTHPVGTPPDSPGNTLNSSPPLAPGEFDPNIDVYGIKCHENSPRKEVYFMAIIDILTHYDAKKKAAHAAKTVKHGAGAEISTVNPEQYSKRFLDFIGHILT
#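 Luminescence from ADP-Glo served as readout of PI5P4Kalpha activity in a qHTS format. Reaction: enzyme, substrate, compound, ATP at 5 microM final, 60 min at RT.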
# JMJD2A Tudor – blocks the human JMJD2A Tudor domain | O75164 | AlphaScreen JMJD2A-Tudor / H3K4me3 peptide binding | Potency, µM (titrated, usually from 114 µM), for inactives: at the top dose activity change, negative = inhibition, hits mostly inhibitors | actives 4.4% (n = 390,000); note: potency is the fitted concentration of half-maximal effect; % is set by controls: 0 for no effect and ±100 for the full control effect; nearly all actives have a fitted effect of over 50% in size
# HP1b binding inh – blocks HP1-beta chromodomain binding to methylated histone tails; AlphaScreen HP1-beta / biotin-H3K9me3 peptide binding; actives 0.56% (n = 390,000); Potency, µM (titrated, usually from 114 µM), for inactives: top-dose activity change, negative = inhibition, hits mostly inhibitors; note: potency is the fitted concentration of half-maximal effect; nearly all actives have a fitted effect of over 70% in size
#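 HP1-beta protein (50 nM final) preincubated 30 min at room temperature with biotinylated H3(1-18)K9me3 peptide (50 nM) in PBS pH 7.4, 0.01% Tween-20, then compound added for 30 min. AlphaScreen streptavidin donor/nickel chelate acceptor beads (10 ug/mL final), 30 min dark, luminescence read.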
# BAZ2B block – blocks human BAZ2B | AID 504333 | AlphaScreen BAZ2B-H3K14Ac peptide displacement | actives 4.4% (n = 360,000) | Q9UIF8 | Potency, µM (top dose mostly 114 µM), inactives show at the top dose activity change, negative = inhibition, usual class: inhibitors; note: potency is the fitted concentration of half-maximal effect; % is set by controls: 0 for no effect and ±100 for the full control effect; nearly all actives have a fitted effect of over 60% in size
#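 Complex of BAZ2B and biotin-H3K14Ac (50 nM apiece) forms over 30 min at RT, then faces library compounds up to 110 uM for another 30 min; AlphaScreen beads added, 20 min dark incubation, luminescence read.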
# * hit, by the source's call; ? = inconclusive; nt = no result shown; ! = not confirmed by another sample; [ ] = remark or other dose. Hits are enriched below; roughly 12% of the tested compounds scored in any of these assays. Unless noted, calls come from the whole dose curve; as a rule, active = well fitted curve in the direction sought with a large enough effect; inconclusive = small, poorly fitted or top-dose-only effect, or another doubt; inactive = no such curve, though single readings can be large; an effect the other way counts as inactive or inconclusive.
SMILES,G9a block,PLK1 PBD block,PI5P4Ka inh,JMJD2A Tudor,HP1b binding inh,BAZ2B block
CC1CCN(S(=O)(=O)c2ccc(NC(=O)CN3CCCC3)cc2)CC1,10µM*,6%,-4,4µM*,-26%,71µM*
CCOC(=O)c1c(NC(=O)CSc2nnc(-c3ccccc3C)n2C)sc(C(C)=O)c1C,?,-21%,?,-31%,-17%,50µM*
Cn1cc(P(=S)(N2CCOCC2)N2CCOCC2)cc1P(=S)(N1CCOCC1)N1CCOCC1,45µM*,?,1,1%,3%,-9%
Cc1cc(OC(=O)c2ccc(C)c(C)c2)c([N+](=O)[O-])c(=O)[nH]1,-15%,2%,-7,1%,18%[57 µM],-20%
Cc1nnc(SCC(=O)Nc2ccccc2NC(=O)CSc2nnc(C)s2)s1,-1%[59 µM],-5%,-12,-2%,7%,-4%
Cc1cccc(C)c1Nc1c(-c2ccccc2F)nc2cccc(C)n12,18µM*,nt,nt,50µM*,?,?
O=C(CSc1nc(=O)[nH]c2c1CCCC2)Nc1ccc(Cl)c(Cl)c1,4%[59 µM],nt,nt,-6%,-1%,-2%
CCOC(=O)C(=Cc1ccc(Br)cc1)C(=O)OCC,-4%[12.7 µM],17µM*,14,89%,121%,44%
Cc1cccc(C)c1NC(=O)C(c1ccccc1)N1CCC(Cc2ccccc2)CC1 (stereo not drawn),nt,-2%,-5,nt,nt,nt
CCOC(=O)c1c(NC(=O)CCCOc2ccccc2C)sc2c1CCC(C)C2 (stereo not drawn),54%[59 µM],nt,nt,28%,62%,14%
N#C/C(=C\c1ccc(N2CCOCC2)o1)C(=O)Nc1ccc(O)cc1,40µM*,105%,-8,-25%,-15%,?
Cc1cccc2sc(N(Cc3cccnc3)C(=O)Cc3ccccc3)nc12,0%[59 µM],nt,nt,-6%,12%,2%
Cc1cc(/C=C2\SC(=S)N(Cc3ccco3)C2=O)c(C)n1-c1cccnc1,?,38µM*,8,-23%,6%,13µM*
O=C(Nc1ccccc1)Nc1cc(S(=O)(=O)N2CCOCC2)ccc1N1CCCC1,?,21µM*,-17,-29%,?,1%
COc1ccc(-n2nnnc2SCC(=O)NCCc2ccccc2)cc1OC,22µM*,-5%,4,-3%,32%,?
CCCCCCSc1cc(-c2nc3cc(C)ccn3c2NCCCC)ccc1OC,8%[2.33 µM],-3%,2,?,26%,-36%
Cc1c(C(=O)N2CCCC2)c(S(=O)(=O)N2CCCCC2)c(C)n1C,4%[59 µM],-11%,4,-7%,48%,-11%
O=C(Cn1cnc([N+](=O)[O-])n1)N/N=C/c1ccc(O)cc1O,-30%,-9%,-5,63µM*,34%,28µM*
C#CCOCCOCCOCCNc1nc(N2CCN(C(=O)C([C@@H](C)CC)n3cc(C(N)COC(=O)C(F)(F)F)nn3)CC2)nc(N2CCN(C(=O)[C@H](CCC(=O)O)n3cc(C(N)CC(C)C)nn3)CC2)n1 (stereo partly drawn),nt,-4%,8,63µM*,42%,nt
COc1ccc(NC2CCCN(C(=O)CCCn3cncn3)C2)cc1 (stereo not drawn),nt,nt,nt,nt,nt,-13%
CCc1ccc(-c2cc(C)no2)cc1S(=O)(=O)Nc1ccc(Cl)cc1,12%[59 µM],nt,nt,-21%,8%,7%
COc1ccccc1N(CC(=O)Nc1ccc2c(c1)OCCO2)S(=O)(=O)c1ccc(C)cc1,-8%,-13%,1,-23%,3%,-23%
CCOc1ccc(OCCOCCN2CCc3ccccc3C2)cc1,nt,5%,0,2.8µM*,?,56µM*
O=C(Nc1ccccc1)c1cccc(S(=O)(=O)Nc2cccc(F)c2)c1,1%[59 µM],nt,nt,-9%,62%,3%
Cc1ccc(CNC(=O)c2nn(C)c3c2CSc2ccc(C)cc2-3)cc1,-10%[12.7 µM],nt,nt,-2%,22%,-9%
SMILES,G9a block,PLK1 PBD block,PI5P4Ka inh,JMJD2A Tudor,HP1b binding inh,BAZ2B block
CCOc1ccccc1N(CC(=O)Nc1ccc(OC)c(Cl)c1)S(=O)(=O)c1ccccc1,-15%[59 µM],nt,nt,-13%,18%,0%
CCN(CC)CCCNC(=O)C1CCN(S(C)(=O)=O)CC1,-12%[59 µM],nt,nt,-13%,24%,2%
CCOc1cccc(C(=O)NC(=S)Nc2ccc(N3CCN(CC)CC3)cc2)c1,14µM*,-12%,5,56µM*,?,35µM*
COc1cc(OC)c(NC(=O)NCc2ccc3c(c2)CCN3C(=O)c2ccccc2)cc1Cl,-25%[59 µM],nt,nt,-19%,22%[57 µM],-15%
COCCn1c(SCCCc2ccccc2)nc2c1c(=O)[nH]c(=O)n2C,50µM*,?,-3,-2%,-11%,9%
COc1ccc(C)cc1Nc1n[n+](-c2ccccc2)c(-c2ccc(SC)cc2)s1,45µM*,-26%,-15,?,-7%,56µM*
CCc1cccc(NC(=O)c2sc3nc4n(c(=O)c3c2C)CCC4)c1,21%,-10%,8,-1%,20%,-18%
Cc1ccc(NS(=O)(=O)c2ccc(N/N=C/c3ccncc3)c([N+](=O)[O-])c2)c(C)c1,-4%,-13%,-2,-14%[57.1 µM],43%,-9%
CCc1nnc(N/N=C\c2ccc(OC(C)=O)c(OC)c2)n1N,?,-3%,-2,-25%,33%,?
O=C(Cc1cnn(-c2ccccc2)c1)c1ccc(O)c(O)c1O,13µM*,?,-24,?,?,?
COc1ccc(-c2csc(NC(=O)c3cc(C)oc3C)n2)cc1OC,50µM*,-13%,3,?,-21%,35µM*
O=C(COc1ccccc1)Nc1ccc(C(=O)OCc2cc(=O)n3nc(C4CC4)sc3n2)cc1,4%[12.7 µM],nt,nt,-1%,16%,-2%
N#Cc1c(/N=C/c2ccco2)sc2c1CCCCC2,?,-5%,-8,-19%,?,35µM*
CN(CCc1ccccc1)C(=O)c1ccc(NC(=O)Cc2ccc(NC(=O)C3CCCN(C(=O)C4CCCC4)C3)cc2)cc1 (stereo not drawn),nt,-18%,-9,-14%,22%,nt
CCc1ccc(NC(=O)CC2C(=O)N(c3cccc(OC)c3)C(=O)N2C2CCCC2)cc1 (stereo not drawn),7.9µM*,nt,nt,-31%,0%,?
CCOC(=O)/C=C/S(=O)(=O)c1ccc(NC(C)=O)cc1,25µM*,?,nt,-23%,-1%,16%
Cc1cc(C)n(-c2nc(C)c(C)c(=O)n2CC(=O)Nc2ccc(Cl)c(Cl)c2)n1,4.5µM*,nt,nt,-16%,29%,-8%
COc1cccc(-n2c(-c3ccc(Cl)cc3)cc3c2CC(C)(C)CC3=O)c1,?,nt,nt,8.9µM*,-21%,8.9µM*
CCOC(=O)C1CCN(C(=O)CCS(=O)(=O)Cc2ccccc2)CC1,50µM*,-11%,-12,-9%,13%,0%
CC(C)c1ccccc1OCC(=O)Nc1cc(S(=O)(=O)N2CCOCC2)ccc1N1CCCC1,28µM*,-2%,10,?,-26%,-9%
COc1ccc([N+](=O)[O-])cc1NC(=O)CCS(=O)(=O)c1ccc(Br)cc1,14µM*,-22%,0,40µM*,?,50µM*
COc1ccc(CNC(=O)CCc2cn(C)c3ccccc23)cc1,-33%[59 µM],nt,nt,-27%,10%,?
